The list is not random: actives were taken first. Their share in the collection is about 21%.
Pf growth 96h – Primary qHTS for delayed death inhibitors of the malarial parasite plastid, 96 hour incubation; P. falciparum luciferase reporter growth, 96 h; Potency, µM (titrated, usually from 28.7 µM), inactives show at the highest dose activity change, negative = inhibition, most hits filed as inhibitors; 6.9% of 320,000 active; AID 504834, 2011; further: potency means the concentration at half of the fitted maximal effect; on the % scale 0 is the no-effect control and ±100 the full control effect
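Delayed-death screen, second-generation endpoint: infected erythrocytes, 2% hematocrit, 0.05% parasitemia final; 96 hours at 37 C, 5% CO2; luciferase detection reagent; luminescence decrease equals reduced growth.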
Sm TGR inh – qHTS Assay for the Inhibitors of Schistosoma Mansoni Peroxiredoxins. AID 485364, 2010. purified TGR, DTNB reduction, TNB absorbance 405 nm. Potency, µM (doses to about 114 µM), without a hit: at the top dose activity change, negative = inhibition, hits mostly inhibitors. 3% of 360,000 active; further: potency means the concentration at half of the fitted maximal effect; on the % scale 0 is the no-effect control and ±100 the full control effect; nearly all actives have a fitted effect of over 60% in size
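TGR 20 nM + NADPH 100 uM (dispensed conc.), cpd preinc 15 min RT; start with NADPH (500 uM addition) then DTNB (15 mM addition). Kinetic TNB absorbance, 405 nm filter. Four-parameter Hill fit across titration.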
Cycloheximide cs – Cycloheximide Counterscreen for Small Molecule Inhibitors of Shiga Toxin; cell reporter, cycloheximide protein synthesis inhibition counterscreen; AID 2314, 2010; 12% of 300,000 active; max response, %; in the data active means max response mostly above about 13%, no sharp cut-off; inactive means mostly below about 14%; further: read at 38.3 µM for the half of the compounds with a filed dose; 0% is about no effect
Shiga toxin inh – A qHTS for Small Molecule Inhibitors of Shiga Toxin. Vero cells, Shiga toxin protein synthesis inhibition reporter. inhibition, % at 38.7 µM. 9.2% of 290,000 active. AID 2315, 2010; in the data active means inhibition mostly above about 28%, no sharp cut-off; inactive means mostly below about 43%; further: 0% is about no effect
NS1 function inh – qHTS Assay for Inhibitors of Influenza NS1 Protein Function; 0.4% of 270,000 active; Potency, µM (doses to about 46.1 µM), for inactives: top-dose activity, positive = more growth; AID 2326, 2010; calls by dose curve; further: potency means the concentration at half of the fitted maximal effect; actives are rising curves; nearly all actives have a fitted effect of over 50% in size
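Growth recovery, yeast-based: influenza A NS1 expressed in S. cerevisiae causes slow growth, and suppressors are detected by OD600. The parent strain without NS1 is used as positive control.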
Pf growth 48h – Primary qHTS for delayed death inhibitors of the malarial parasite plastid, 48 hour incubation. AID 504832, 2011. 5.9% of 310,000 active. P. falciparum luciferase growth in erythrocytes, 48 h. Potency, µM (titrated, usually from 28.7 µM), for the others: at the top dose activity change, negative = inhibition, most hits filed as inhibitors; further: potency means the concentration at half of the fitted maximal effect; on the % scale 0 is the no-effect control and ±100 the full control effect
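Parasite viability was followed by luminescence of a genomically integrated firefly luciferase. Cultures held 0.1% parasitemia at 2% hematocrit (final), incubated under 5% CO2 at 37 C.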
The depositor's hits bear a star; ? = inconclusive; . = not tested or not shown; [ ] = another dose, or the depositor's remark. Unless noted, the call rests on the fitted dose curve; in most records, active means well fitted curve in the direction sought with a large enough effect; inconclusive means small, poorly fitted or top-dose-only effect, or another doubt; inactive means no such curve, though single readings can be large; an effect the other way counts as inactive or inconclusive.

SMILES | Pf growth 96h | Sm TGR inh | Cycloheximide cs | Shiga toxin inh | NS1 function inh | Pf growth 48h
CC(C)(C)OC(=O)N1C2C=CC1C1=COCCN1C2=O (stereo not drawn) | . | . | 10 | -2 | . | .
O=C(O)c1cc(-c2ccc(Cl)cc2)n(-c2ccc(F)cc2)n1 | ? | 9% | 5 | 6 | 16% | -16%
C=CCn1c(COc2cccc(C)c2)nnc1SCC(=O)c1c[nH]c2c(CC)cccc12 | 31% | 0% | -2 | -9 | 4% | 7%
CCOC(=O)N1CCN(C(=O)c2ccc(OC)cc2)CC1 | 37% | 37% | -5 | -4 | 3% | 35%
COc1ccc2cc(C(c3nnnn3Cc3ccccc3)N3CCCCCC3)c(=O)[nH]c2c1 (stereo not drawn) | ? | 20µM* | -2 | 26 | -2% | ?
COc1cc(C(=O)NCc2nc(-c3ccc(Cl)cc3)no2)cc(OC)c1OC | . | -1% | . | . | . | .
Cc1nc(SCC(=O)N2CCN(C(=O)c3cccs3)CC2)c2c(C)c(C)sc2n1 | ? | -1% | . | . | . | ?
COc1ccccc1NC(=S)NC(NC(=O)c1ccco1)C(Cl)(Cl)Cl (stereo not drawn) | 33% | -17% | 1 | -7 | 6% | ?
COC(=O)C1=C(c2ccc(F)cc2OCc2ccccc2)C[C@@H]2CC[C@H]1N2C(=O)NC(C)C | ? | -27% | . | . | . | 9.3µM*
CCOc1ccc(-c2csc(NNC3=NCCCCC3)n2)cc1 | -14% | 2% | 16* | 40 | . | 0%
CCC(C(=O)NC1CCCCC1)n1c(SCc2cccc(C)c2)nc2ccncc21 (stereo not drawn) | -24% | 1% | 26* | 21 | 25% | -8%
Cn1cnc(S(=O)(=O)N2CCN(C(c3ccc(F)cc3)c3ccc(F)cc3)CC2)c1 | -18% | 0% | 0 | -6 | -15% | -18%
CCOC(=O)C1(Cc2cccc(OC)c2)CCCN(C(=O)c2ccccc2C)C1 (stereo not drawn) | -28% | 9% | 59* | 116* | -2% | 12%
O=c1[nH]c(CSc2nc3ccccc3s2)nc2cc(Cl)ccc12 | 28% | -36% | 9 | 25 | 10% | 2%
COc1nc(NCCO)nc(Nc2cc(Cl)ccc2OC)n1 | ? | 81% | -2 | 42 | -2% | ?
CCCCN(C(=O)Cc1ccc(S(=O)(=O)N2CCOCC2)s1)c1c(N)n(CCCC)c(=O)[nH]c1=O | 11% | 2% | . | . | . | 0%
COC(=O)C1=C(c2ccc(OC)c(OC)c2)C[C@@H]2CC[C@H]1N2C(=O)NCc1ccc(F)cc1 | ? | 5% | . | . | . | -53%
CCCCN1C(=N)C(CC)(CC)C(=O)NC1=O | 15µM* | -13% | -3 | -13 | 7% | 7%
CC1(N2CCCCC2)CC2(O)C(=[N+]1[O-])CCC/C2=N\O (stereo not drawn) | -8% | 50µM* | 6 | 20 | 3% | 9%
N#Cc1nc(-c2ccccc2)oc1NCCCn1ccnc1 | ? | -4%[57.1 µM] | 16* | 70 | -2% | ?
CCN(CC)c1ccc(NC(=O)c2ccccn2)cc1S(=O)(=O)Nc1ccccc1OC | 10µM* | -3% | . | . | . | 5.9µM*
Cc1cccc(N2CCN(S(=O)(=O)c3c(C)[nH]c(C)c3C(=O)N3CCCCC3)CC2)c1C | ? | -2% | -4 | 2 | 10% | 9.3µM*
CCOc1ccccc1C(=O)Nc1nnc(CC)s1 | ? | -18% | 14* | 25* | -16% | 23%
COc1ccc(CCNC(=O)c2cc(Nc3cc(C)cc(C)c3)nc3ccccc23)cc1OC | . | -2% | . | . | . | .
COc1ccc(C(CCN(Cc2ccc(OC)c(OC)c2)C(C)=O)c2ccccc2)cc1 (stereo not drawn) | ? | 5% | -6 | -15 | -3% | ?
SMILES | Pf growth 96h | Sm TGR inh | Cycloheximide cs | Shiga toxin inh | NS1 function inh | Pf growth 48h
N#C/C(=C\c1ccc(N2CCOCC2)cc1)c1ccccc1 | 368% | -6% | 51* | 19* | 7% | 294%
COc1ccccc1NS(=O)(=O)c1cccc(C(=O)NCC(c2ccco2)N2CCCC2)c1 (stereo not drawn) | 15µM* | -10% | . | . | . | 12µM*
Cc1cc(/C=N/NC(=O)CC2(C)OCCO2)c(C)n1-c1cc(Cl)cc(Cl)c1 | ? | -19% | -3 | -6 | -9% | ?
O=C(CCN1CCOCC1)NNC(=S)NC(=O)c1ccccc1 | ? | -16% | -1 | 24 | . | ?
CCOC(=O)C(=NC(C)(C)C)NNc1cc(Cl)ccc1Cl | 9.3µM* | -18% | -1 | -5 | -43% | ?
CCc1ccnc(NS(=O)(=O)c2ccc3c(c2)CCO3)c1 | 1% | 2% | -2 | -2 | -1% | 22%
COCCCn1c(-c2cccc(Cl)c2)nc2c1c(=O)[nH]c(=O)n2Cc1ccccc1 | 10µM* | 2% | -2 | -3 | 1% | 12µM*
O=C(N/N=C\c1ccncc1)c1ccc(Br)s1 | 2% | 4% | 13* | 8 | -33% | -4%
CCCCOc1ccc(C(=O)CCN2CCOCC2)cc1 | -2% | 2µM* | 14 | 3 | . | 34%
CC(C)Cn1c(=O)c2ccccc2n2c(CCC(=O)NCc3ccc(Cl)cc3)nnc12 | . | -1% | . | . | . | .
CCOC(=O)c1c(C)[nH]c(C)c1S(=O)(=O)N(C)CC(=O)Nc1cccc(C(F)(F)F)c1 | . | 2% | . | . | . | .
Cc1ccc(CN2CCN(Cc3cn[nH]c3C3CCCCC3)CC2CCO)cc1 (stereo not drawn) | ? | -2% | -4 | -10 | -1% | -9%
O=C(/C=C/c1cccc([N+](=O)[O-])c1)NCc1ccco1 | ? | -24% | -4 | 0 | -3% | 19%
Cc1ccc(C(=O)Oc2cccc(NC(=O)c3ccccc3)c2)cc1C | 28% | -4% | 16* | 7 | -16% | 41%
CCc1nc(NC(C)(C)C)c2cnn(-c3ccccc3)c2n1 | -6% | -3% | 41* | 99* | -2% | 51%
O=c1c2c(nc3cc(-c4ccccc4Cl)[nH]n13)CCS2 | -28% | . | 38* | 78* | 9% | -56%
CC(C)OC(=O)C(=O)NNc1ccccc1 | -19% | -8% | 2 | 23 | 5% | ?
COc1nc(NCC(C)C)nc(Oc2ccc(=O)n(-c3ccccc3)n2)n1 | 17% | 8% | -2 | 42 | -4% | .
Cc1cc(NC(=O)c2ccc(S(=O)(=O)N3CCc4ccccc43)cc2)no1 | ? | 8% | 19 | -13 | . | ?
COc1ccc(NS(=O)(=O)c2cccc(C(=O)NCC(c3ccco3)N3CCCCC3)c2)cc1 (stereo not drawn) | ? | -3% | . | . | . | ?
CC(C)CC(NC(=O)C1CCC(=O)N1C(=O)OCc1ccccc1)C(=O)NC(Cc1ccccc1)C(N)=O (stereo not drawn) | 7% | 7% | -1 | -6 | -10% | 10µM*
C[C@H]1[C@@H](OC(=O)CCC(=O)O)OC2OC3(C)CC[C@H]4[C@H](C)CC[C@@H]1[C@@]24OO3 (stereo partly drawn) | 0.0013µM* | . | . | . | . | 0.0019µM*
Cc1cccc(NC(=O)CSc2nc3ccccc3nc2N2CCCCC2)c1C | . | 3% | . | . | . | .
CC1CC(C)(C)NCc2ccccc21 (stereo not drawn) | 9.3µM* | -2% | -6 | -9 | 7% | 0%
